In one test the target is NGDN. The test can be described thus: pooled miR-30 sensor sort-seq; sequence = guide strand. The note with it: shRNA.
Sequence ATATTTCTTAGACACTCCCTTC had a sensor-assay potency score (higher = more potent) of -0.888.
As for TAGGATTCTGATCCTCATCAAG, the sensor-assay potency score (higher = more potent) is -1.32.
The same measure, in the same setting: the figure for TAATGTACTGGAACCAAGCGTG is -0.00853; for TGTCACTGCAGTCTTGATCAGC it is -0.949.
TTGCTCATCATATTGCTGGGAT displayed a sensor-assay potency score (higher = more potent) of 0.439.
The same measure, in the same setting: the figure for TTCTAGACGCTTCTTCTCCCGC is -0.831.
Take TTTCTCTCGCTTACTGACGCTC: the sensor-assay potency score (higher = more potent) was -0.845.
Turning to TTTTCTTCCGACCTTTCTGAGG, the sensor-assay potency score (higher = more potent) is -1.13.
In turn, TTTCTGTAGGATAGGCACCAGC gave a sensor-assay potency score (higher = more potent) of -1.35.
Sequence TTGCTCGTTTTCGCCGTCCTTT displayed a sensor-assay potency score (higher = more potent) of -1.03.
On the same count and under the same terms, to TACAGCCATCACTTGCTCCTGG belongs -0.0207; to TTCGCCGTCCTTTCTCTCGCTT, -0.269.

A further test concerns the target NHP2. Described as above. Particulars: shRNA.
In turn, TAGACATAGGGCAAATTTCGGT displayed a sensor-assay potency score (higher = more potent) of -0.754.
On the same count and under the same terms, to TTTCTTGATGCATTTGTAGAGC belongs -0.635; to TAGAGCTTCCGCGTGAGGCGGC, -0.484.
TTTGTAGAGCTTCCGCGTGAGG returned a sensor-assay potency score (higher = more potent) of -1.63.
TGCATTTGTAGAGCTTCCGCGT: the sensor-assay potency score (higher = more potent) was -0.805.
TTGACCAGCAGCTCCTGGTAGG came in with a sensor-assay potency score (higher = more potent) of -0.886.
Sequence TCTGCTTCTGCTTCACCGCTTT gave a sensor-assay potency score (higher = more potent) of 0.228.
Consider TTGACCATTATCACACAGGTGG, for which the sensor-assay potency score (higher = more potent) was -0.273.
Sequence TTTCTGAACCTCTTTCACCCCG registered a sensor-assay potency score (higher = more potent) of 0.283.
TTCTGAACCTCTTTCACCCCGC: the sensor-assay potency score (higher = more potent) is -0.0214.
Take TTCACCGCTTTCTTGATGCATT: the sensor-assay potency score (higher = more potent) is -0.959.
Consider TTCTGCTTCACCGCTTTCTTGA, for which the sensor-assay potency score (higher = more potent) was -0.609.

Another test deals with NKIRAS2. The description is as above. Particulars: shRNA.
Regarding AAAGACTCTCTGCTATCTGTGC, the sensor-assay potency score (higher = more potent) was -0.545.
On the same count and under the same terms, to TTGTTCTTCCGGCTGAGGGGGA belongs -0.774.
Consider TCTCGATCATCTCCGAACCCAC, for which the sensor-assay potency score (higher = more potent) was -1.49.
Still for that read-out and setting: to TTGCCAAGGACCACGATGGTGA belongs -0.541; to TGTAAGTCACACTTGTTGCCAA, 0.157; to TTGAGCAGCTCCACACGCTGAA, -0.404.
In turn, TTGCGTCATCTTGCTGGCCAAG gave a sensor-assay potency score (higher = more potent) of -1.52.
As to TATTGTGTCCAACCAATGCATC, the sensor-assay potency score (higher = more potent) was -1.63.
Still for that read-out and setting: the figure for TTATTGTGTCCAACCAATGCAT is -0.509.
On the same count and under the same terms, the figure for TGCGTCTCGATCATCTCCGAAC is -1.51; for TTTGTCAATCTCCTTCTTGAGC it is -1.29.
For the sequence TATAATAGGAACTCAGACCCAA, the sensor-assay potency score (higher = more potent) is -0.0468.

A further test concerns the target NKPD1. The test is described as above. Particulars: shRNA.
In turn, TCTCGCGGTACAACAGGTCGTC came in with a sensor-assay potency score (higher = more potent) of -0.615.
On the same count and under the same terms, to TTGTCGGGCACGTACTCGTAGA belongs -1.44; to TAGATCTCCAGGAAGCACAGGA, 0.323; to TTGAGCAGGCTGCCGCTCGGGC, -0.937.
Note: reference of the scale not given here.
